# SMN2 splice up: SMN2 splice variant enhancement; AID 1458; HEK293 SMN2-luciferase splicing reporter, luminescence, 30-36 h; 2.8% of 210,000 active; Potency, µM (top dose mostly 46.1 µM), for inactives: at the top dose activity change, positive = activation, usual class: activators; note: % of control where 0% means no effect; nearly all actives have a fitted effect of over 55% in size
#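 HEK293 cells carry an SMN2 […]–luciferase reporter in which exon 7 inclusion puts luciferase in frame. Cells were plated 10-12 h before compound addition, then incubated 30-36 h at 37C. ONE-Glo luminescence was read; sodium butyrate at 4.5 mM final served as control.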
# ELG1 repair inh: blocks ELG1-dependent DNA repair in HEK293T cells; HEK293T ELG1-luciferase reporter, luminescence, 16 h; DNA damage induced by 5-fluorouridine; Potency, µM (series often up to 46.1 µM), inactives show top-dose activity change, negative = inhibition, usual class: inhibitors; 2.3% of 330,000 active; AID 504467; note: % is set by controls: 0 for no effect and ±100 for the full control effect; nearly all actives have a fitted effect of over 55% in size
#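 Luminescence from the luciferase reporter, measured 30 min after ONE-Glo reagent at room temperature, was the read-out. Beforehand, 2,000 cells per well were exposed for 16 hr at 37 °C to 5-fluorouridine together with compound or vehicle.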
# Rab9 promoter act: activates the Rab9 promoter; 2.8% of 320,000 active; AID 485297; Potency, µM (doses to about 9.22 µM), without a hit: at the top dose activation, negative = inhibition, most hits filed as activators; Huh7 Rab9 promoter-luciferase reporter, luminescence, 24 h; note: % of control where 0% means no effect; nearly all actives have a fitted effect of over 60% in size
#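 Steps: seed 1500 Huh7 Rab9-luc cells per well, rest 2 h at 37 °C; add compound in DMSO; incubate 24 h; add luciferase reagent, 10 min ambient; read luminescence.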
# NPC1 promoter act: NPC1 promoter activation. Huh7 NPC1 promoter luciferase reporter, 24 h. Potency, µM (series often up to 9.22 µM), inactives show at the top dose activation, usual class: activators. 2.4% of 320,000 active. AID 485313; note: % of control where 0% means no effect; nearly all actives have a fitted effect of over 60% in size
#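 Huh7 reporter cells (NPC1 promoter driving luciferase) are dosed with compound for 24 h at 37 °C, 5% CO2; luciferase detection reagent is then added and luminescence measured after 10 min at ambient temperature.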
# ELG1 genotoxic: inducers of genotoxicity in HEK293T ELG1-luciferase cells; HEK293T ELG1-luciferase reporter, luminescence, 16 h; Potency, µM (doses to about 46 µM), without a hit: at the highest dose activity change, positive = activation, usual class: activators; 1.3% of 330,000 active; AID 504466; note: % of control where 0% means no effect; nearly all actives have a fitted effect of over 60% in size
#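 DMSO vehicle served as control against compound-treated ELG1-luciferase HEK293T cells; exposure lasted 16 hr at 37 °C and 5% CO2, followed by ONE-Glo luminescence detection after 30 min.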
# FLuc modulator: inhibits or activates purified firefly luciferase, miR-21 counter-screen | 6.9% of 360,000 active | purified FLuc, Km substrates, luminescence inhibition | P08659 | Potency, µM (top dose mostly 57.5 µM), for the others: at the highest dose activity change, negative = inhibition, most hits filed as inhibitors;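 note: plate controls were vehicle for no effect and reference inhibitor for full effect; nearly all actives have a fitted effect of over 55% in size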
# Target sequence (P08659 whole entry, looked up): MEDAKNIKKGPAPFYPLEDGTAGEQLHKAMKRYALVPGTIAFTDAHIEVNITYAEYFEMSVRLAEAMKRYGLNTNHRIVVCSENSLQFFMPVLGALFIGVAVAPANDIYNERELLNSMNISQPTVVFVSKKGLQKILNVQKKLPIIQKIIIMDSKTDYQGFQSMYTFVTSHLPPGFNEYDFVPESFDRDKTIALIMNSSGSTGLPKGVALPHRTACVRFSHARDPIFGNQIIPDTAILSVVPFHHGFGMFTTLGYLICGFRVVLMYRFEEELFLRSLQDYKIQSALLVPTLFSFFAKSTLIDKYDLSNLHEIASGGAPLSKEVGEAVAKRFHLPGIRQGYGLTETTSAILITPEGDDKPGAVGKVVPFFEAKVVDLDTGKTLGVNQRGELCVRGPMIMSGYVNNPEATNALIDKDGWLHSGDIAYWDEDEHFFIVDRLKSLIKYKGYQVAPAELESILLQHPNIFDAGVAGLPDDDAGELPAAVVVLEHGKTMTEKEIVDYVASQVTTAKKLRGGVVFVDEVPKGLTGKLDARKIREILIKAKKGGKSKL
#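 Purified P. pyralis luciferase (10nM final) with 10uM D-luciferin and 10uM ATP (Km levels) in 50mM Tris acetate pH 7.5, 10mM Mg acetate, 0.01% Tween-20, 0.05% BSA; qHTS 6-point titration, ~60 µM downward; luminescence read.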
# Numbers without * were called inactive; u = inconclusive; x = no result given; [ ] = another dose, or the depositor's remark. Rows were chosen to be rich in hits. Some 9.2% of all compounds tested hit in one or more screens of this group. Calls come from the whole dose curve; as a rule, active = well fitted curve in the direction sought with a large enough effect; inconclusive = small, poorly fitted or top-dose-only effect, or another doubt; inactive = no such curve, though single readings can be large; an effect the other way counts as inactive or inconclusive. Potency is the fitted concentration of half-maximal effect.
SMILES,SMN2 splice up,ELG1 repair inh,Rab9 promoter act,NPC1 promoter act,ELG1 genotoxic,FLuc modulator
COc1ccc(NC(=O)c2cccc(N3C(=O)C4C5C=CC(C6CC56)C4C3=O)c2)c(OC)c1 (stereo not given),x,u,-5%,-3%,-12%,u
CC1CCN(c2ccc3c(c2)S(=O)(=O)c2cccc(C(=O)NC[C@@H]4CCCO4)c2C3=O)CC1,x,-22%,x,x,-2%,x
C#CCn1c(S(=O)(=O)Cc2ccc(OC)cc2)nc(-c2ccccc2)c1-c1ccccc1,-28%,u,0%,0%,-6%,2%
COc1ccc(CCNC(=O)CSc2ccc(-c3cccs3)nn2)cc1OC,-23%,-20%,-1%,-5%,-3%,0%
O=C(NCCCn1ccnc1)c1cc(-c2ccc(Cl)cc2)nc2ccccc12,1%,0%,-5%,0%,-13%,24µM*
CC(=O)N1N=C2c3ccccc3CCC2C1c1cccs1 (stereo not given),x,-19%,-3%,-4%,-1%,-7%
O=C(Nc1nc(-c2ccc3c(c2)OCO3)cs1)C1COc2ccccc2O1 (stereo not given),6%,-2%,0%,0%,0%,u
CCOc1ccc(/C=C/c2nc3ccccc3n2S(=O)(=O)c2cccc(Cl)c2)cc1,5µM*,x,x,x,x,0.95µM*
Fc1ccc(-c2cc(-c3nc(-c4cccc(Cl)c4)no3)[nH]n2)cc1,x,x,x,x,x,-1%
Cc1c(-c2nc(N)nc(Nc3ccccc3)n2)oc2ccccc12,11µM*,u,2.5µM*,1.4µM*,7.3µM*,4.8µM*
CC1=NN(c2cccc(C(=O)O)c2)C(=O)/C1=C\C=C\c1ccco1,30%,u,13%,10%,u,2.7µM*
Cc1cc(/C=N/NC(=O)c2ccncc2)c(C)n1-c1cccc(C(F)(F)F)c1,x,5%,-5%,-2%,4%,-2%
O=C(NNC(=O)c1cc2ccccc2o1)c1ccc(F)cc1,x,u,1%,0%,11%,17µM*
O=C(O)CCC(=O)Nc1cccc(C(=O)Nc2ccc(Br)cc2)c1,17%,u,7%,-1%,5%,24µM*
CCCn1c(CCC(=O)Nc2ccccc2Cc2ccccc2)nc2cc(S(=O)(=O)N3CCOCC3)ccc21,-11%,12µM*,1%,0%,2%,0%
COc1cc(/C=N/NC(=O)c2cc(-c3ccccc3)nc3ccccc23)ccc1O,x,u,-3%,0%,-6%,11µM*
COc1cc(CCC(=O)Nc2sccc2C#N)cc(OC)c1OC,x,23µM*,-1%,-1%,-17%,1%
O=C(N/N=C\c1ccc(F)cc1)c1ccc(Cn2cc(Br)c([N+](=O)[O-])n2)o1,-14%,u,-3%,4%,3%,21µM*
CCN(CC)c1ccc(NC(=O)/C=C\c2ccccc2Cl)cc1,u,u,27%,26%,7.3µM*,2.7µM*
Cc1ccccc1NC(=O)C1CCN(C(=O)c2cnn(-c3ccccc3)c2-n2cccc2)CC1,1%,x,x,x,x,1%
NC(=O)c1ccccc1NC(=O)c1ccc2c(c1)OCO2,x,u,1.8µM*,1µM*,u,7.6µM*
CSc1ncccc1C(=O)OCC(=O)Nc1cccc(S(=O)(=O)N2CCOCC2)c1,x,u,x,x,-1%,x
CC(/C=C/c1ccco1)=N\NC(=O)COc1ccc(C)c(C)c1,x,u,0%,0%,18%,u
CCCOC1CCCN(C(=O)c2cc(COc3c(F)cccc3F)on2)C1 (stereo not given),x,u,2.2µM*,2.8µM*,u,12µM*
C=CCOC(=O)C1=C(C)NC(SCC(N)=O)=C(C#N)C1c1cccs1 (stereo not given),-6%,-13%,-5%,0%,-2%,1%
O=C(c1cc(-c2ccccc2Cl)nc2ccccc12)N1CCN(c2ccccn2)CC1,x,23µM*,x,x,-9%,x
Cc1ccc(Cc2nc(-c3cccnc3)no2)cc1,10%,u,7%,14%,6%,u
C[C@H]1Cc2c(COc3ccccc3)nc3c(c2CO1)CN(S(=O)(=O)c1ccc2c(c1)OCCN2C)CC3,-1%[9.22 µM],x,x,x,x,x
CC1CN(C2=NC(=O)/C(=C3/C(=O)N(Cc4ccc(F)cc4)c4ccccc43)S2)CC(C)O1 (stereo not given),x,12µM*,2%,-4%,-3%,u

# Screening data from PubChem BioAssay.
